# High-throughput results from PubChem BioAssay.
# Tau fluor cs = counter-screen for tau fibril formation inhibitors. hit rate 0.93% among 280,000. Potency, µM (highest dose often 57.7 µM). tau K18 P301L Alexa594 fluorescence, heparin fibrillization; further: nearly all actives have a fitted effect of over 55% in size
#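 Human tau K18 P301L (15 uM unlabeled, 0.24 uM Alexa 594-labeled) in 100 mM sodium acetate pH 7 with 20 uM heparin, 6 hr at 37 C. ThT 30 uM added, 1 hr ambient; Alexa 594 FP and total fluorescence read at 555/632 nm.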
# G9a inh = inhibitors of human histone lysine methyltransferase G9a | AID 504332 | G9a H3K9 monomethylation, AlphaScreen, 2 h | Potency, µM (series often up to 102 µM), most hits filed as inhibitors | Q96KQ7 | hit rate 8.8% among 350,000; further: nearly all actives have a fitted effect of over 75% in size
# Target sequence (Q96KQ7 913-1193 limits assumed): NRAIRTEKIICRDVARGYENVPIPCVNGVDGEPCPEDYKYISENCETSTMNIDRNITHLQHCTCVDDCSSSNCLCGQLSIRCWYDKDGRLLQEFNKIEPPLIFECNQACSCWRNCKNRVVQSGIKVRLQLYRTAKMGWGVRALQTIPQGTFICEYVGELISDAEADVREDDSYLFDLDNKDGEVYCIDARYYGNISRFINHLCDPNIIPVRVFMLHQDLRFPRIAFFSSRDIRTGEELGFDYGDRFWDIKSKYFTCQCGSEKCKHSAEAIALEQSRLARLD
#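 Compounds were preincubated with 20 nM G9a for 15 min, after which biotinylated H3K9 peptide (500 nM) and SAM (20 uM) started a 2 h room-temperature reaction. Monomethylated product was quantified by antibody-based AlphaScreen chemiluminescence.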
# Tau ThT inhib = tau fibrillization inhibition (ThT binding). recombinant tau K18 P301L (four-repeat tau fragment), heparin-induced fibrillization, ThT fluorescence. Potency, µM (doses to about 57.4 µM), hits mostly inhibitors. hit rate 2.1% among 270,000; further: nearly all actives have a fitted effect of over 55% in size
# Target sequence (P10636 561-689 P618L limits assumed): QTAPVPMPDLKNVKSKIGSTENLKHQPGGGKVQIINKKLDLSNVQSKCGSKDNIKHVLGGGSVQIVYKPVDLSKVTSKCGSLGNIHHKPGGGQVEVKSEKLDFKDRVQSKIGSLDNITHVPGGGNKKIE
#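 K18 P301L tau (15 uM + 0.24 uM Alexa 594-tagged), heparin 20 uM, NaOAc pH 7, 6 h 37 C; ThT 30 uM, 1 h RT, ex 450/em 510 nm.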
# Coupling enz = inhibits coupling enzyme system, counter-screen for aldolase hits | coupling enzyme system counterscreen, AmpLite Red fluorescence | activity change, negative = inhibition, % at 58.2 µM, hits read low | hit rate 0.67% among 290,000 | AID 2472; in the data active means activity change below about -30%
#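 Final compound at 57.5 uM, incubated 10 min at RT with coupling enzyme reagent (glyceraldehyde-3-phosphate), then 20 min with substrate and AmpLite Red detection. Fluorescence read at 525/598 nm; tests interference with the coupling assay, not aldolase inhibition.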
# Tau FP inhib = blocks human tau fibril formation measured by polarization | P10636 | K18 P301L tau heparin fibrillization, Alexa594 FP, 6 h | Potency, µM (highest dose often 57.7 µM), actives largely listed as inhibitors | hit rate 0.39% among 280,000 | AID 1468; further: nearly all actives have a fitted effect of over 55% in size
#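 Read-out: fluorescence polarization of Alexa 594-labeled tau (0.24 uM), 555 nm excitation, 632 nm emission. Mixtures held 15 uM unlabeled K18 P301L, compound and 20 uM heparin, pH 7 acetate buffer, incubated 6 hr at 37 C.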
# Sfp PPTase inh = blocks B. subtilis Sfp PPTase activity; Q9F4F7; Biochemical Sfp PPTase activity, qHTS; Potency, µM, most hits filed as inhibitors; hit rate 3.5% among 310,000;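 further: the enzyme is Sfp with the accession as filed and its product quenches rhodamine fluorescence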
#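 With Hepes-Na pH 7.6 buffer containing 10 mM MgCl2, Sfp (15 nM) modified BHQ-2-YbbR (12.5 uM) using rhodamine-CoA (5 uM). Two reads 30 minutes apart at 525/598 nm yielded each well's rate.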
# A number is an active result; i = inactive; ? = inconclusive; nt = no result shown; ! = a repeat was not active; [ ] = remark or other dose. Most compounds without a hit are left out; they make up all but 11% or so of the library. Unless noted, the call rests on the fitted dose curve; in most records, active means well fitted curve in the direction sought with a large enough effect; inconclusive means small, poorly fitted or top-dose-only effect, or another doubt; inactive means no such curve, though single readings can be large; an effect the other way counts as inactive or inconclusive.
SMILES,Tau fluor cs,G9a inh,Tau ThT inhib,Coupling enz,Tau FP inhib,Sfp PPTase inh
Cc1nn(CC(=O)OCC(=O)c2ccc(OC(F)F)cc2)c(C)c1[N+](=O)[O-],nt,i[2.33 µM],nt,nt,nt,nt
COc1ccc(Cl)cc1NC(=O)CN(C)C(=O)c1cc(-c2ccncc2)nc2ccccc12,nt,10µM,nt,nt,nt,nt
O=C1C[C@@H](O)[C@@H](O)[C@@H]2[C@H]3C(=O)N(c4ccc(F)cc4F)C(=O)[C@@H]3CC[C@@H]12,i[11.6 µM],nt,i[11.5 µM],i,i[11.6 µM],i
COc1ccc(S(=O)(=O)N(CC(=O)Nc2ccc3c(c2)OCO3)c2ccccc2OC)cc1,i,i,i,i,i,i
Cc1ccc2c(CC(=O)N(Cc3cccc(Cl)c3)C3CCS(=O)(=O)C3)coc2c1 (centres undefined),i,i,i,nt,i,nt
NS(=O)(=O)c1ccc(NCC2COc3ccccc3O2)c([N+](=O)[O-])c1 (centres undefined),i,50µM,?,i,i,i
COc1ccc(S(=O)(=O)N2CCCCC2)cc1C(=O)Nc1cccc(C(F)(F)F)c1,i,i,i,nt,?,nt
Cc1ccc(S(=O)(=O)ON2C(=O)c3ccccc3C2=O)c(C)c1,i,7.94µM,17.8µM,i,?,10µM
COc1ccc(C2NC(=O)C(C#N)=C(S)N2c2ccccc2)cc1OC (centres undefined),i,45µM,?,i,?,20µM
COC(=O)C1=C(C)N(CCCC(=O)O)C(=O)NC1c1cc2c(cc1[N+](=O)[O-])OCO2 (centres undefined),i,7.9µM,?,i,i,32µM
CC(=O)c1c(C)[nH]c(C(=O)OCC(=O)Nc2cc(Cl)ccc2[N+](=O)[O-])c1C,?,50µM,?,i,i,i
CC(C)(C)CC(=O)Nc1cc(S(=O)(=O)N2CCOCC2)ccc1N1CCCC1,i,?,i,i,i,?
Cc1nc(-c2ccc(S(=O)(=O)N3CCN(C4c5ccccc5-c5ccccc54)CC3)s2)cs1,i,56.2µM,nt,i,?,i
COc1cccc(C(=O)N2CCN(C3CCN(Cc4ccccc4)CC3)CC2)c1,i,8.9µM,i,i,i,?
COc1cc(/C=C2\SC(=S)NC2=O)ccc1OS(=O)(=O)c1ccccc1,?,11µM,16µM,i,i,50µM
CCN1CCN(c2nc3ccccn3c(=O)c2C=O)CC1,nt,?,nt,i,nt,i
COc1ccc(-c2cn3c(C)c(C(=O)NCCN4CCOCC4)sc3n2)cc1,i,40µM,?,i,i,i
CCSc1nnc([C@@H]2CCCN2C(=O)OC(C)(C)C)o1,i,50.1µM,i,i,i,i
CC(=O)Nc1sc2c(c1CN1CCN(c3ccc(F)cc3)CC1)CCCC2,i,45µM,i,i,i,i
CCCCc1nn2c(=O)cc(COC(=O)c3ccccc3NC(=O)c3cccc(C)c3)nc2s1,i,i,i,nt,i,nt
CC(c1ccccc1)n1c(-c2cccs2)nc2c(c(=O)c3ccccc3n2C)c1=O (centres undefined),i,i[12.7 µM],?,i,i,79µM
O=C(Nc1nc2n(n1)C(c1ccccc1)C=C(c1ccccc1)N2)c1ccccc1 (centres undefined),i,10µM,i,nt,i,nt
NC(=S)N(c1ccccc1)c1ccccc1,i,i,i,i,i[2.34 µM],45µM
COc1ccc(C2=NC(c3ccncc3)=Nc3ccc(OC)cc3N2)cc1,?,?,?,nt,i,nt
COc1ccc(CN2CCNC(=O)C2CC(=O)NC2CCCCCCC2)cc1OC (centres undefined),nt,i,nt,nt,nt,i
SMILES,Tau fluor cs,G9a inh,Tau ThT inhib,Coupling enz,Tau FP inhib,Sfp PPTase inh
CCCS(=O)(=O)N1CCN(CC2CC=CCC2)CC1 (centres undefined),i,7.08µM,i,i,i,i
COc1cc(C2C3=C(CC(C)(C)CC3=O)Nc3ccccc3N2C(C)=O)cc(OC)c1OC (centres undefined),nt,nt,nt,i,nt,i
Cc1ccc(-c2csc(N3CCC[C@@H]3C(=O)NCCn3c(-c4ccncc4)nc4ccccc43)n2)cc1,nt,45µM,nt,i,nt,i
O=[N+]([O-])c1ccccc1OCCOCCOc1cccc2cccnc12,i,2µM,i,i,i,?
Cc1nn(C)c(C(=O)NN)c1Cl,i,i,i,i,i,i
CN(C)CCCN(C(=O)c1cc2cc([N+](=O)[O-])ccc2s1)c1nc2cc3c(cc2s1)OCCO3,nt,20µM,nt,nt,nt,nt
Cc1cc(CNC(=S)Nc2ccc(S(=O)(=O)Nc3ncccn3)cc2)nn1C,nt,nt,nt,i,nt,i
Cc1cc2c(OCC(CNC(C)(C)C)OC(=O)c3ccccc3)cccc2[nH]1 (centres undefined),i,16µM,?,nt,i,i
Brc1cccc(OCCN2CCOCC2)c1,nt,8.9µM,nt,i,nt,i
Cc1ccc(C(C[N+](=O)[O-])c2c(-c3ccccc3O)[nH][nH]c2=O)cc1 (centres undefined),i,i,17.8µM,i,?,i
Cc1c(N=NC2=C(O)CCCC2=O)c(=O)n(-c2ccccc2)n1C,i,8.9µM,14µM,i,?,14µM
CN(C)CCN(C(=O)c1ccc2c(c1)OCCO2)c1nc2c(Cl)cccc2s1,nt,nt,nt,i,nt,i
COc1ccc(NC(=O)Cn2cc(C(=O)c3ccccc3)c(=O)c3cc(OC)ccc32)c(OC)c1,i,i,i,nt,i,nt
O=c1c2ccccc2n2c(=S)[nH]nc2n1-c1ccccc1,nt,5µM,nt,i,nt,45µM
CNCCCOc1cccc(OC(C)C)c1,i,12.6µM,i,i,i,i
CN(C)CCCNCC(=O)c1c(-c2ccccc2)n(C)c2ccccc12,nt,i,nt,i,nt,40µM
COC(=O)c1cc(NS(=O)(=O)c2ccc(N3CCOCC3)c([N+](=O)[O-])c2)cc(C(=O)OC)c1,?,?,?,i,i,i
N#Cc1nc(/C=C/c2ccc(F)cc2)oc1N1CCN(c2ccccc2)CC1,i,?,i,nt,i,nt
Cc1ccc(C(=O)NCC(=O)N2CCc3ccccc3C2)cc1C,nt,i,nt,i,nt,i
COc1ccc(C(N)=O)c(OCC(=O)Nc2cc(C)on2)c1,nt,i[12.7 µM],nt,nt,nt,nt
CN1CCc2cc(Cl)c(O)cc2[C@@H](c2ccccc2)C1,i,i,i,i,i,i
O=C(CN1CCCCC1CO)c1ccc(OC(F)F)cc1 (centres undefined),i,56.2µM,i,i,i,i
COc1ccc(F)cc1S(=O)(=O)NCCc1csc2nc(-c3cccc(C)c3)nn12,i,i,i,nt,?,nt
O=[N+]([O-])c1cccnc1Sc1n[nH]c(-c2ccc(Cl)cc2)n1,?,nt,?,i,i,i
O=C(Cn1c(=O)n(Cc2nc(-c3ccccc3)no2)c(=O)c2cc3c(cc21)OCO3)Nc1cccc(C(F)(F)F)c1,i,i,?,nt,10µM,nt
SMILES,Tau fluor cs,G9a inh,Tau ThT inhib,Coupling enz,Tau FP inhib,Sfp PPTase inh
CS(=O)(=O)NCCNc1ccc(C(F)(F)F)cc1[N+](=O)[O-],i,i,i,i,i,i
Nc1c(/C=C2\C=Nc3ccccc32)c(=O)nc2sc(CC(=O)N3CCOCC3)nn12,nt,i,nt,nt,nt,i
CCOC(=O)c1nc(NCCc2ccccc2)sc1C,i,i,?,i,i,i
O=C(COc1ccc(Cl)cc1)N1CCN(C(=O)c2cccs2)CC1,i[2.34 µM],?,i,i,i,i
Cc1cnc(C(=O)OCC(=O)c2c[nH]c3ccccc23)cn1,nt,i[12.7 µM],nt,nt,nt,nt
CCOC(CNC(=O)c1ccc2c(c1)ncn2-c1ccccc1OC)OCC,nt,i,nt,i,nt,i
CC(C)c1ccc(C(=O)NNC(=O)c2n[nH]c(=O)c3ccccc23)cc1,nt,5µM,nt,nt,nt,nt
O=C(Nc1cccc(C(=O)Nc2ccc(S(=O)(=O)O)c3cc(S(=O)(=O)O)cc(S(=O)(=O)O)c23)c1)Nc1cccc(C(=O)Nc2ccc(S(=O)(=O)O)c3cc(S(=O)(=O)O)cc(S(=O)(=O)O)c23)c1,i,0.597µM,i,i,?,44.7µM!
